Experimental data: the supplement of paper PMC10849652
Of roughly 8,800 targets only a part is listed; those with a hit were picked by preference. About 0.5% of all pairs of compound and target were hits.

Experiments:
Experiment in all cases: log2 fold change, soluble protein after heating vs DMSO (PISA); higher = thermal stabilisation; K562 lysate, 10 uM; active = over 0.2 and 3.5 SD of the protein, either way, in both replicates (recomputed)
[1] = compound: C1=CC=C(C=C1)[C@H](COC2=CC3=C(C=C2)NC(=O)N3)NC(=O)C4=CC=CN(C4=O)CC5=CC(=C(C=C5)F)F
Summary of the method: (§1)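 Dounce homogenisation of K562 pellets in PBS pH 7.4 with 1 mM MgCl2 produced a crude extract, used at 1 mg/mL protein. Exposure to 10 μM compound lasted 30 min, and aliquots were then heated for 3 min across 48°C-58°C, pooled and brought to 0.5% NP-40 at 4°C. The supernatant after 21,000xg for 90 min was quantified by TMTpro 16plex LC-MS/MS with channel sums equalised. Duplicate values are given as log-two fold change in thermal stability relative to solvent controls.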

[2] = compound: CC1=C(SC2=C1C(=N[C@H](C3=NN=C(N32)C)CC(=O)N)C4=CC=C(C=C4)Cl)C
Summary of the method: as §1

[3] = compound: CC1=C2C(=CC=C1)N=C(N(C2=O)C3=CC=CC=C3C)CN4C=NC5=C(N=CN=C54)N
Summary of the method: as §1

[4] = compound: Cc1sc2c(c1C)C(c1ccc(Cl)cc1)=N[C@@H](CC(=O)OC(C)(C)C)c1nnc(C)n1-2
Summary of the method: as §1

[5] = compound: c1ccc([C@@H]2C[C@H]2NC2CCNCC2)cc1
Summary of the method: as §1

Measured: log2 fold change

MFF isoform 2 (UniProt Q9GZY8)
Chain of UniProt Q9GZY8 (Q9GZY8 whole entry, looked up): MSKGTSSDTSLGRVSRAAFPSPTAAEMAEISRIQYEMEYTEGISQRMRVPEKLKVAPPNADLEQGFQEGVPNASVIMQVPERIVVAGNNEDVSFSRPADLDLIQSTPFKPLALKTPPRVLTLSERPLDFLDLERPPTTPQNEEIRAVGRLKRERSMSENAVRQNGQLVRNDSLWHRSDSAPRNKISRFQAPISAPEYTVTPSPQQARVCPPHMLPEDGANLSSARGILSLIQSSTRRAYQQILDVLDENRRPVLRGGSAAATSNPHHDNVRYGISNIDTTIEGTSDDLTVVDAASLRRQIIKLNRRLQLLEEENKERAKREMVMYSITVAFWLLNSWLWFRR
inactive: [1] 0.044 | [2] -0.029 | [3] -0.009 | [4] -0.049 | [5] -0.125

LAS1L (UniProt Q9Y4W2)
Chain of UniProt Q9Y4W2 (Q9Y4W2 whole entry, looked up): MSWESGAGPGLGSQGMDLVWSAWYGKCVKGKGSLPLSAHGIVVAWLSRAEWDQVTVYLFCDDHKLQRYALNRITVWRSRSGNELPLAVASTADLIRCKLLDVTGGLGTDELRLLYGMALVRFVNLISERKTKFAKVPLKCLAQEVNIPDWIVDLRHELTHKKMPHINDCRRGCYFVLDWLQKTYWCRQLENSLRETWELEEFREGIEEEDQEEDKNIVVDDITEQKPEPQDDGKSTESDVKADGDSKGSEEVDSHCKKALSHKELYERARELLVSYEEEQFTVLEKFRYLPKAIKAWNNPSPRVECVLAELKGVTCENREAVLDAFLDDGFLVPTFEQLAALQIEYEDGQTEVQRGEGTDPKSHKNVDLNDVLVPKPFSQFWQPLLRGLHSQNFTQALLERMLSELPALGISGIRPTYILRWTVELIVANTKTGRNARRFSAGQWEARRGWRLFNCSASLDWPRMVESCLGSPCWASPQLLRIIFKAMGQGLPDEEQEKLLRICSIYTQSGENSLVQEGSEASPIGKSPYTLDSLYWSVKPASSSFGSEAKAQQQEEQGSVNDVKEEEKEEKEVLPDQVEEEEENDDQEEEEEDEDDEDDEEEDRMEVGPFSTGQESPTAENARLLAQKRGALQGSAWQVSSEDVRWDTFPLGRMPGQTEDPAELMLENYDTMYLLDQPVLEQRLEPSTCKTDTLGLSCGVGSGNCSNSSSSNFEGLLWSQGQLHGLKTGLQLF
inactive: [1] -0.002 | [2] 0 | [3] -0.023 | [4] 0.02 | [5] -0.026

MAD2L1BP isoform 3 (UniProt Q15013)
Chain of UniProt Q15013 (Q15013 whole entry, looked up): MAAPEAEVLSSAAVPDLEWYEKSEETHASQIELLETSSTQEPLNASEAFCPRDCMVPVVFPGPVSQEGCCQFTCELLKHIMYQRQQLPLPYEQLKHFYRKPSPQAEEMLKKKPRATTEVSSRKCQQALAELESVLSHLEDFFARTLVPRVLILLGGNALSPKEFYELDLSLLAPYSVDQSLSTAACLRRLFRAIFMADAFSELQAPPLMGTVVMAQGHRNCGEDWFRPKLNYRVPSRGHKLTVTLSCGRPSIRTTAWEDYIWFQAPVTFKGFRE
inactive: [1] 0.003 | [2] 0.005 | [3] -0.013 | [4] -0.01 | [5] -0.006

MLST8 (UniProt Q9BVC4)
inactive: [1] -0.038 | [2] 0.037 | [3] -0.051 | [4] 0.001 | [5] 0.011

MAP4K5 (UniProt Q9Y4K4)
Chain of UniProt Q9Y4K4 (Q9Y4K4 whole entry, looked up): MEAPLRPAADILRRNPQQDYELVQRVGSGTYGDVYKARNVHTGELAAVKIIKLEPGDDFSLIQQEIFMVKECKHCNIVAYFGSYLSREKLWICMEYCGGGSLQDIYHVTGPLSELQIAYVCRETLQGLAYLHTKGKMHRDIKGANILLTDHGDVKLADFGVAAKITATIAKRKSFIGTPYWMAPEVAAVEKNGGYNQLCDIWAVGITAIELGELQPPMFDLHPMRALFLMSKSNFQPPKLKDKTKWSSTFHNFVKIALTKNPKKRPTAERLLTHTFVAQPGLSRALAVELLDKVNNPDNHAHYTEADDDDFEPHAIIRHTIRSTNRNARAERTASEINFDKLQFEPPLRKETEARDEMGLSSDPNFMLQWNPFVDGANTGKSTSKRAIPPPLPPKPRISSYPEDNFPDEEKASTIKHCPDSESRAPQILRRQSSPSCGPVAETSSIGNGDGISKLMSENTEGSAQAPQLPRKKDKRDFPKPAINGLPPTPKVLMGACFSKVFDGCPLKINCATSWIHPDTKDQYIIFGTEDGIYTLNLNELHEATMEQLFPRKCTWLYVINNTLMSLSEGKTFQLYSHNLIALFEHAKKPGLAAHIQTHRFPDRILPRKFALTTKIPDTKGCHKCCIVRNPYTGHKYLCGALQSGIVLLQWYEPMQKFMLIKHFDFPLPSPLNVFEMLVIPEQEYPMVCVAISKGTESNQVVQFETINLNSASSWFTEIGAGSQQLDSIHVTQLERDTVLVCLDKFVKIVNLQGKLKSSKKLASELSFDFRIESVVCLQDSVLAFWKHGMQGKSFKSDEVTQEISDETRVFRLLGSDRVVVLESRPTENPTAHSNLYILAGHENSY
inactive: [1] 0.069 | [2] 0.063 | [3] -0.079 | [4] -0.022 | [5] -0.1

LYN (UniProt P07948)
Chain of UniProt P07948 (P07948 whole entry, looked up): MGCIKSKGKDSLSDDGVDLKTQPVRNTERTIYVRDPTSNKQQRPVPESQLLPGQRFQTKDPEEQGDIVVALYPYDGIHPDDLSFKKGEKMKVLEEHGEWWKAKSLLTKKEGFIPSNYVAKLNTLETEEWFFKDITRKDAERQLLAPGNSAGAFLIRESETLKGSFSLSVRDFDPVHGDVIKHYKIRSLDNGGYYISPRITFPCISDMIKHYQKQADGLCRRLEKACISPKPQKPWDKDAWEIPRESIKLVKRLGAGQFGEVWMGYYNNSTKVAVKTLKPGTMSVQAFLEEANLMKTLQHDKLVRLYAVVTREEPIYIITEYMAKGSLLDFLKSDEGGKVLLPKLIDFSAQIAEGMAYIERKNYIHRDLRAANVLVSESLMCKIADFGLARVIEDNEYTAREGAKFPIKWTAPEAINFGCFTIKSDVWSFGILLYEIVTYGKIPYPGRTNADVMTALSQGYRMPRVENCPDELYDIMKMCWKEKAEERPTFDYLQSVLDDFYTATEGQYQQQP
inactive: [1] -0.063 | [2] -0.103 | [3] -0.091 | [4] -0.032 | [5] 0.011

L3HYPDH (UniProt Q96EM0)
Chain of UniProt Q96EM0 (Q96EM0 whole entry, looked up): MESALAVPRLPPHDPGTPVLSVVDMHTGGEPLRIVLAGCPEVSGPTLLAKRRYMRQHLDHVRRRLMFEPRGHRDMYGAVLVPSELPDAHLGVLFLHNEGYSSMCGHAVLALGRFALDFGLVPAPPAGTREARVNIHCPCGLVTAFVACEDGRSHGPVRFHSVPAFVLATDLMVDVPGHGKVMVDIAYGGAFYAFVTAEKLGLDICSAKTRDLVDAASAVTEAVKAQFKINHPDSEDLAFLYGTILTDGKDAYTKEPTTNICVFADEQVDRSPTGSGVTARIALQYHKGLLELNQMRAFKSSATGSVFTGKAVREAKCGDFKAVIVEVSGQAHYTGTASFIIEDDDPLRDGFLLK
inactive: [1] -0.022 | [2] 0.042 | [3] 0.003 | [4] -0.014 | [5] 0.01

MON2 isoform 5 (UniProt Q7Z3U7)
Chain of UniProt Q7Z3U7 (Q7Z3U7 whole entry, looked up): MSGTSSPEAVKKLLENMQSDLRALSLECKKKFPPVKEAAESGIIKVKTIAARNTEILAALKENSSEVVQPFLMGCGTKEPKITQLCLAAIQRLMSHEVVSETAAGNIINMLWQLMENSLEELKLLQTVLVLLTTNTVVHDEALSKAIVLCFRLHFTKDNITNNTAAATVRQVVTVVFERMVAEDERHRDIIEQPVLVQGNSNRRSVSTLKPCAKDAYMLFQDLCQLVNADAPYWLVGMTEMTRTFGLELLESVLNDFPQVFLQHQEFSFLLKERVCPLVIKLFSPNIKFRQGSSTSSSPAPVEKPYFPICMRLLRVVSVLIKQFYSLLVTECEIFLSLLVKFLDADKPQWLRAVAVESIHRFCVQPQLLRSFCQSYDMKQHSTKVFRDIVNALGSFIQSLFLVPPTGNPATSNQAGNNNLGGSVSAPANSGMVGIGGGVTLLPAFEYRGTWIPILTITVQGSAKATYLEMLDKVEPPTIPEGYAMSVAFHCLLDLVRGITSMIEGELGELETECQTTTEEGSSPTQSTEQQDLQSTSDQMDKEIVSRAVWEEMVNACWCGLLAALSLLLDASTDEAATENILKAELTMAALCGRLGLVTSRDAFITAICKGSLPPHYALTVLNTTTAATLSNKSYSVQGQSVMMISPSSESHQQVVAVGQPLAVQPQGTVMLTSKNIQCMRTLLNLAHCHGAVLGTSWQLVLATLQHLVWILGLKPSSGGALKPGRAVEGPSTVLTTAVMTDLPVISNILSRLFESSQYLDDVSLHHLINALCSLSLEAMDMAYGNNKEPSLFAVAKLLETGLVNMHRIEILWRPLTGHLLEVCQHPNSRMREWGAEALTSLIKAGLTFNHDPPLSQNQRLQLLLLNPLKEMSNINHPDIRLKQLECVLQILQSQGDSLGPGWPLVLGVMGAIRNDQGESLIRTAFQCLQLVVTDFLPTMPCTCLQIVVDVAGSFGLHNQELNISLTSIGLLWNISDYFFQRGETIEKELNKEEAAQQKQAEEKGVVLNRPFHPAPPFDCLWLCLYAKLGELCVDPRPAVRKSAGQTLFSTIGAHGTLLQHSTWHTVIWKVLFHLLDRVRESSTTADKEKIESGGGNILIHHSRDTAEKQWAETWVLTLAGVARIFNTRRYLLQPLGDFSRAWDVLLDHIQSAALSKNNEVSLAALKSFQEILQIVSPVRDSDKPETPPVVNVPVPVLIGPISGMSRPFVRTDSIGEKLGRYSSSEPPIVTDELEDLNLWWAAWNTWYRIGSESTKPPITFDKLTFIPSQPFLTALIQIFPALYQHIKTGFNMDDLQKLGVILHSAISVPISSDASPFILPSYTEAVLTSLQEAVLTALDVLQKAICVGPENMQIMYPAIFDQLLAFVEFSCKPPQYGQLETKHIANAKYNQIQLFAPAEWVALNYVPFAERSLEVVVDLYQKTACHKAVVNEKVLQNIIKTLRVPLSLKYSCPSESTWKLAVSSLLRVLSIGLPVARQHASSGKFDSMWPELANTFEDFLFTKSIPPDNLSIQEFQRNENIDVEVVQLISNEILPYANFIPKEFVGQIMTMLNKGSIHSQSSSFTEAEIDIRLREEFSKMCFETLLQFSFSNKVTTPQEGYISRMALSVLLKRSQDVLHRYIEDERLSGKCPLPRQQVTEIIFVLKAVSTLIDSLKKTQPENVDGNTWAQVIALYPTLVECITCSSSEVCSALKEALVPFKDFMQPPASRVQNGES
inactive: [1] -0.014 | [2] 0.006 | [3] 0.005 | [4] 0.009 | [5] -0.013

MITD1 (UniProt Q8WV92)
Chain of UniProt Q8WV92 (Q8WV92 whole entry, looked up): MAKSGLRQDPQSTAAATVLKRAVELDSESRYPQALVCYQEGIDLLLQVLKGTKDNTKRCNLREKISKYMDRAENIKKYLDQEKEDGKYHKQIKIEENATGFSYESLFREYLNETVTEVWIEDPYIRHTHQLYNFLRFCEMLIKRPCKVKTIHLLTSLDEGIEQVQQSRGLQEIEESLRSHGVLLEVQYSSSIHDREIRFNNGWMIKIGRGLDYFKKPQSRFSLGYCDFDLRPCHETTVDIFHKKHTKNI
inactive: [1] -0.036 | [2] -0.038 | [3] -0.015 | [4] -0.026 | [5] 0.117
